# Data published in paper PMC5540273 (PLoS ONE, 2017).
# System: NEK4
# Conditions: concentration: 1 μM, replicates: in singlicate; n = 1
# 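Note: KINOMEscan kinase panel screen.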
row,SMILES,%Inh [%]
1,Fc1cc(Cl)ccc1Nc1ccnc2cc(-c3ccc(CN4CCCCC4)o3)ccc12 [GW560116],0
2,O=C(Nc1n[nH]c2nc(-c3nccs3)c(Br)cc12)C1CC1 [SB-742251],21
3,Cc1cccc(-c2nc(Nc3ccc4[nH]ncc4c3)c3ccccc3n2)n1 [GW857175],27
4,O=C(Nc1n[nH]c2nc(-c3nccs3)c(Br)cc12)C1CCCC1 [SB-742609],38
5,CS(=O)(=O)c1ccc(-c2c(-c3ncn[nH]3)sc(N3CCOCC3)c2C#N)cc1,0
6,Cc1cccc(-c2nc(Nc3ccncc3)c3ccccc3n2)n1 [GW855857],0
7,CC(=O)Nc1nc2cnc(Nc3cc(NC(=O)c4cccc(CCC#N)c4)ccc3C)nc2s1,0
8,COc1cc2nccc(Nc3ccc(NC(=O)c4ccc(C)cc4)c(O)c3)c2cc1OC.Cl [GW440132],0
9,Cc1ccc(NC(=O)Nc2cc(C(C)(C)C)nn2-c2ccccc2)cc1 [GSK1014915],10
10,COC(=O)c1c(-c2ccccc2)c2cc(OC)ccc2c(=O)n1Cc1ccccc1,11
11,CCCc1ccc(S(=O)(=O)NC2CCN(c3ccnc(Nc4ccc(F)cc4)n3)C2)cc1 (centres unmarked) [GSK1379715],5
12,Cn1ccc2ncnc(Oc3ccc(Nc4nc5ccccc5[nH]4)cc3)c21,99.9
13,O=S(=O)(c1ccc(-c2ccnc3[nH]ccc23)cc1)N1CCCC1 [GSK846226],0
14,O=C(O)COc1ncnc2cc(-c3ccc4[nH]ncc4c3)sc12,10
15,Cc1cccc(-c2nc(Nc3cccc(C(N)=O)c3)c3ccccc3n2)n1 [GW876019],0
16,O=c1cc(N2CCOCC2)nc2n(Cc3cccc(Cl)c3Cl)ccn12 [GSK2286295],6
17,COc1cccc(-c2cc(-c3c[nH]nc3-c3ccccn3)ccn2)c1 [GW680338],13
18,COc1ccc(CNC(=O)NC2CCN(c3ccnc(Nc4cc(OC)c(OC)c(OC)c4)n3)C2)cc1 (centres unmarked) [GSK1379748],30
19,Cc1ccc(-c2cc(-c3c[nH]nc3-c3ccccn3)ccn2)cc1 [GW684088],0
20,Cl.O=C(Nc1cccc(-c2nn3ncccc3c2-c2ccnc(Nc3cccnc3)n2)c1)c1c(F)cccc1F [GSK312879],23
21,Nc1nc(-c2nccs2)c(-c2ccnc3ccccc23)s1 [GW693542],0

# System: NEK5
# Conditions: concentration: 1 μM, replicates: in singlicate; n = 1
row,SMILES,%Inh [%]
1,Cn1ccc2ncnc(Oc3ccc(NC(=O)Nc4ccccc4)cc3)c21,0
2,COc1cccc(NC(=O)NC2CCN(c3ccnc(Nc4ccc(F)cc4)n3)C2)c1 (centres unmarked) [GSK1379721],29
3,Cc1ccccc1-n1cnc2c(N)ncnc21 [SKF-97510],9
4,COc1ccccc1CNC(=O)c1cc(C(=O)c2ccccc2C)c[nH]1 [GSK364507],13
5,Cn1cncc1-c1ccc2ncnc(Nc3ccc(OCc4ccccc4)cc3)c2c1 [GW320571],0
6,O=C1NC(=O)C(N2CCc3ccccc32)=C1c1ccccc1Cl [SB-373598],9
7,COc1ccc(Nc2nccc(-c3cccc(NC(=O)c4cc5cc(F)ccc5[nH]4)c3)n2)cc1 [GSK1229782],29
8,Cc1c(O)cccc1Nc1ccnc2ccc(C(F)(F)F)cc12.Cl [GW466413],0
9,CC1=C(C(=O)Nc2cc3cn[nH]c3cc2F)C(c2ccc(C(F)(F)F)cc2)CC(=O)N1 (centres unmarked) [GSK429286],0
10,COC(=O)c1c(-c2ccccc2)c2cc(C(=O)O)ccc2c(=O)n1Cc1ccccc1,0
11,COc1ccc2nc(-c3cccc(C)n3)nc(Nc3ccncc3)c2c1 [GSK204919],17
12,Cc1cc(-c2ccc3c(c2)CC[C@@H](N[C@@H](C)c2ccccc2)C3)cnc1N.Cl [GW412617],0
13,O=C(Nc1ccccc1)Nc1cccc(Oc2ccc3nccn3n2)c1,0
14,Cc1nnc(-c2ccc3occ(-c4ccc(S(C)=O)cc4)c3c2)[nH]1 (centres unmarked),1
15,Fc1cc(Cl)ccc1Nc1ccnc2cc(-c3ccc(CN4CCCCC4)o3)ccc12 [GW560116],4
16,O=C(Nc1n[nH]c2nc(-c3nccs3)c(Br)cc12)C1CC1 [SB-742251],10
17,Cc1cccc(-c2nc(Nc3ccc4[nH]ncc4c3)c3ccccc3n2)n1 [GW857175],8
18,O=C(Nc1n[nH]c2nc(-c3nccs3)c(Br)cc12)C1CCCC1 [SB-742609],0

row,SMILES,%Inh [%]
1,CS(=O)(=O)c1ccc(-c2c(-c3ncn[nH]3)sc(N3CCOCC3)c2C#N)cc1,7
2,Cc1cccc(-c2nc(Nc3ccncc3)c3ccccc3n2)n1 [GW855857],10
3,CC(=O)Nc1nc2cnc(Nc3cc(NC(=O)c4cccc(CCC#N)c4)ccc3C)nc2s1,0
4,COc1cc2nccc(Nc3ccc(NC(=O)c4ccc(C)cc4)c(O)c3)c2cc1OC.Cl [GW440132],14
5,Cc1ccc(NC(=O)Nc2cc(C(C)(C)C)nn2-c2ccccc2)cc1 [GSK1014915],0
6,COC(=O)c1c(-c2ccccc2)c2cc(OC)ccc2c(=O)n1Cc1ccccc1,0
7,CCCc1ccc(S(=O)(=O)NC2CCN(c3ccnc(Nc4ccc(F)cc4)n3)C2)cc1 (centres unmarked) [GSK1379715],10
8,Cn1ccc2ncnc(Oc3ccc(Nc4nc5ccccc5[nH]4)cc3)c21,0
9,O=S(=O)(c1ccc(-c2ccnc3[nH]ccc23)cc1)N1CCCC1 [GSK846226],31
10,O=C(O)COc1ncnc2cc(-c3ccc4[nH]ncc4c3)sc12,25
11,Cc1cccc(-c2nc(Nc3cccc(C(N)=O)c3)c3ccccc3n2)n1 [GW876019],12
12,O=c1cc(N2CCOCC2)nc2n(Cc3cccc(Cl)c3Cl)ccn12 [GSK2286295],4
13,COc1cccc(-c2cc(-c3c[nH]nc3-c3ccccn3)ccn2)c1 [GW680338],14
14,COc1ccc(CNC(=O)NC2CCN(c3ccnc(Nc4cc(OC)c(OC)c(OC)c4)n3)C2)cc1 (centres unmarked) [GSK1379748],93.1
15,Cc1ccc(-c2cc(-c3c[nH]nc3-c3ccccn3)ccn2)cc1 [GW684088],11
16,Cl.O=C(Nc1cccc(-c2nn3ncccc3c2-c2ccnc(Nc3cccnc3)n2)c1)c1c(F)cccc1F [GSK312879],0
17,Nc1nc(-c2nccs2)c(-c2ccnc3ccccc23)s1 [GW693542],3
